In PubChem BioAssay one finds viability decrease (inhibition) data, which are given here for 38 compounds.

The source made the active and inactive calls.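 How the source made its calls, unless noted: active means compounds that lower viability of the colon cancer cells in the luminescence readout, with no numeric limit stated; inactive means the rest.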

The first experiment can be described thus: reduced SW480 viability measured with CellTiter-Glo, NPC library, primary (AID 1117343). Particulars: CellTiter-Glo luminescence; at 20 µM (top of the series).
Take `Cc1cccc(C)c1OCC(C)N` (stereo unspecified): the viability decrease (inhibition) is -7.7% (inactive).
As for `COc1ccc(C2CNC(=O)C2)cc1OC1CCCC1` (stereo unspecified), the viability decrease (inhibition) is 88.4% (active).
With `CNS(=O)(=O)Cc1ccc2[nH]cc(CCN(C)C)c2c1`, the viability decrease (inhibition) was 66.2% (active).
In the case of `Nc1nc(F)nc2c1ncn2[C@@H]1O[C@H](CO)[C@@H](O)[C@@H]1O`, the viability decrease (inhibition) was 17.2% (inactive).
The same measure, in the same setting: next, `CCCCN(CCCC)CCC(O)c1cc2c(Cl)cc(Cl)cc2c2cc(C(F)(F)F)ccc12` (stereo unspecified): 131% (active).
Still for that read-out and setting: the value for `CCN1CC(CCN2CCOCC2)C(c2ccccc2)(c2ccccc2)C1=O` (stereo unspecified) was 13.5% (inactive); that for `OCc1cccnc1` was -6.5% (inactive).
Still for that read-out and setting: next, `Cc1ccsc1C(=CCCN1CCC[C@@H](C(=O)O)C1)c1sccc1C`: -16.3% (inactive).
Take `NS(=O)(=O)Cc1noc2ccccc12`: the viability decrease (inhibition) is 44.2% (inactive).
On to `CCN(CC)CC1CCCCN1CC(=O)N1c2ccccc2C(=O)Nc2cccnc21` (stereo unspecified), for which the viability decrease (inhibition) was -3.8% (inactive).
As for `CN(C)CCCSc1ccccc1NC(=O)/C=C/c1ccccc1`, the viability decrease (inhibition) is 5.3% (inactive).
As to `CCc1oc2ccccc2c1C(=O)c1cc(Br)c(O)c(Br)c1`, the viability decrease (inhibition) was 154% (active).
The same measure, in the same setting: next, `Cc1c[nH]c2ccccc12`: 15% (inactive); `O=NN(CCCl)C(=O)NC1CCCCC1`: 57.8% (active).
Consider `CCCN1CCCC[C@H]1C(=O)Nc1c(C)cccc1C`, for which the viability decrease (inhibition) is -17% (inactive).
With `CCCc1c(OCCCCc2nn[nH]n2)ccc(C(C)=O)c1O`, the viability decrease (inhibition) was 29.7% (inactive).
For the compound `CCOC(=O)[C@H](CCc1ccccc1)N[C@@H](C)C(=O)N1[C@H](C(=O)O)C[C@@H]2CCC[C@@H]21`, the viability decrease (inhibition) was -19% (inactive).
In the case of `CN1CCN(c2c(F)cc3c(=O)c(C(=O)O)cn4c3c2SCC4)CC1`, the viability decrease (inhibition) is -18.1% (inactive).
For `CN(CCCN1c2ccccc2CCc2ccccc21)CC(=O)c1ccc(Cl)cc1`, the viability decrease (inhibition) is 84.8% (active).
Take `CNCCCCOc1ccccc1Cc1ccccc1`: the viability decrease (inhibition) was 85.7% (active).
Consider `CCC1=C(C)CN(C(=O)NCCc2ccc(S(=O)(=O)NC(=O)NC3CCC(C)CC3)cc2)C1=O` (stereo unspecified), for which the viability decrease (inhibition) was 17.1% (inactive).
On to `Cc1cnc(NC(=O)C2=C(O)c3ccccc3S(=O)(=O)N2C)s1`, for which the viability decrease (inhibition) was 23.9% (inactive).
In the case of `CCOC(=O)OC(C)OC1=C(C(=O)Nc2ccccn2)N(C)S(=O)(=O)c2ccccc21` (stereo unspecified), the viability decrease (inhibition) is -18.8% (inactive).
The same measure, in the same setting: next, `CCOC(=O)c1ncn2c1CN(C)C(=O)c1cc(F)ccc1-2`: 17.1% (inactive).
For `CC(=O)OCC(=O)NCCCOc1cccc(CN2CCCCC2)c1`, the viability decrease (inhibition) is 22.9% (inactive).
On to `CC(C)NCC(O)COc1ccc(CCOCC2CC2)cc1` (stereo unspecified), for which the viability decrease (inhibition) is 10.9% (inactive).
For `CN1[C@@H]2CC[C@H]1CC(OC(=O)c1c[nH]c3ccccc13)C2` (stereo partly specified), the viability decrease (inhibition) was 51.8% (active).
For the compound `Nc1nc2c(ncn2CCC(CO)CO)c(=O)[nH]1`, the viability decrease (inhibition) is 47.6% (inactive).
As to `C/C=C1\[C@H]2C=C(C)C[C@]1(N)c1ccc(=O)[nH]c1C2`, the viability decrease (inhibition) is -14.7% (inactive).
`CNNCc1ccc(C(=O)NC(C)C)cc1`: the viability decrease (inhibition) is 5.8% (active).
On to `CC(C)(O)c1ccccc1CC[C@@H](SCC1(CC(=O)O)CC1)c1cccc(/C=C/c2ccc3ccc(Cl)cc3n2)c1`, for which the viability decrease (inhibition) was 133% (active).
In the case of `CC[N+](C)(CC)CCOC(=O)C(O)(c1ccccc1)C1CCCCC1` (stereo unspecified), the viability decrease (inhibition) is 0.8% (inactive).
As to `CC1(C)O[C@@H]2C[C@H]3[C@@H]4C[C@H](F)C5=CC(=O)C=C[C@]5(C)[C@@]4(F)[C@@H](O)C[C@]3(C)[C@]2(C(=O)CO)O1`, the viability decrease (inhibition) was 1.8% (active).
Still for that read-out and setting: the value for `CNCC(O)c1ccc(O)c(O)c1` (stereo unspecified) was 58.9% (active); that for `CC(C)(C)NC(=O)[C@@H]1CN(Cc2cccnc2)CCN1C[C@@H](O)C[C@@H](Cc1ccccc1)C(=O)N[C@H]1c2ccccc2C[C@H]1O` was -7.5% (inactive); that for `Oc1cccc2[nH]ccc12` was 0.4% (inactive).
In the case of `COc1cc2c(cc1OC)C(=O)C(CC1CCN(Cc3ccccc3)CC1)C2` (stereo unspecified), the viability decrease (inhibition) is 69.8% (active).
For the compound `CCN(CC)CCNC(=O)c1cc(Cl)c(N)cc1OC`, the viability decrease (inhibition) was -17.7% (inactive).

The nature of a further experiment: NPC library primary testing for decreased DLD-1 cell viability via CellTiter-Glo (AID 1117346;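 active means compounds that lower survival of DLD-1 colon cancer cells in the luminescence readout, no cutoff given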). The note with it: DLD-1 viability, CellTiter-Glo luminescence; at 20 µM (top of the series).
With `Cc1cccc(C)c1OCC(C)N` (stereo unspecified), the viability decrease (inhibition) is 4.3% (inactive).
`COc1ccc(C2CNC(=O)C2)cc1OC1CCCC1` (stereo unspecified): the viability decrease (inhibition) was 29.1% (inactive).
`CNS(=O)(=O)Cc1ccc2[nH]cc(CCN(C)C)c2c1`: the viability decrease (inhibition) is -3.8% (inactive).
As for `Nc1nc(F)nc2c1ncn2[C@@H]1O[C@H](CO)[C@@H](O)[C@@H]1O`, the viability decrease (inhibition) is 19.4% (inactive).
As to `CCCCN(CCCC)CCC(O)c1cc2c(Cl)cc(Cl)cc2c2cc(C(F)(F)F)ccc12` (stereo unspecified), the viability decrease (inhibition) is 100% (active).
On to `CCN1CC(CCN2CCOCC2)C(c2ccccc2)(c2ccccc2)C1=O` (stereo unspecified), for which the viability decrease (inhibition) is 4.2% (inactive).
Regarding `OCc1cccnc1`, the viability decrease (inhibition) was 7.3% (inactive).
The same measure, in the same setting: next, `Cc1ccsc1C(=CCCN1CCC[C@@H](C(=O)O)C1)c1sccc1C`: 2.5% (inactive); `NS(=O)(=O)Cc1noc2ccccc12`: 24.9% (inactive).
With `CCN(CC)CC1CCCCN1CC(=O)N1c2ccccc2C(=O)Nc2cccnc21` (stereo unspecified), the viability decrease (inhibition) was 6.8% (inactive).
Still for that read-out and setting: next, `CN(C)CCCSc1ccccc1NC(=O)/C=C/c1ccccc1`: -18% (inactive).
Regarding `CCc1oc2ccccc2c1C(=O)c1cc(Br)c(O)c(Br)c1`, the viability decrease (inhibition) is 101% (active).
For `Cc1c[nH]c2ccccc12`, the viability decrease (inhibition) is 10% (inactive).
As to `O=NN(CCCl)C(=O)NC1CCCCC1`, the viability decrease (inhibition) is 3.5% (inactive).
Turning to `CCCN1CCCC[C@H]1C(=O)Nc1c(C)cccc1C`, the viability decrease (inhibition) was 6.9% (inactive).
For `CCCc1c(OCCCCc2nn[nH]n2)ccc(C(C)=O)c1O`, the viability decrease (inhibition) is 27.7% (inactive).
`CCOC(=O)[C@H](CCc1ccccc1)N[C@@H](C)C(=O)N1[C@H](C(=O)O)C[C@@H]2CCC[C@@H]21`: the viability decrease (inhibition) is -0.3% (inactive).
Consider `CN1CCN(c2c(F)cc3c(=O)c(C(=O)O)cn4c3c2SCC4)CC1`, for which the viability decrease (inhibition) was 0.6% (inactive).
In the case of `CN(CCCN1c2ccccc2CCc2ccccc21)CC(=O)c1ccc(Cl)cc1`, the viability decrease (inhibition) is 39% (inactive).
On to `CNCCCCOc1ccccc1Cc1ccccc1`, for which the viability decrease (inhibition) was 50.3% (active).
Same read-out and setting: next, `CCC1=C(C)CN(C(=O)NCCc2ccc(S(=O)(=O)NC(=O)NC3CCC(C)CC3)cc2)C1=O` (stereo unspecified): 7.8% (inactive); `Cc1cnc(NC(=O)C2=C(O)c3ccccc3S(=O)(=O)N2C)s1`: 4.7% (active).
Consider `CCOC(=O)OC(C)OC1=C(C(=O)Nc2ccccn2)N(C)S(=O)(=O)c2ccccc21` (stereo unspecified), for which the viability decrease (inhibition) is -0.2% (inactive).
In the case of `CCOC(=O)c1ncn2c1CN(C)C(=O)c1cc(F)ccc1-2`, the viability decrease (inhibition) is 4% (inactive).
In the case of `CC(=O)OCC(=O)NCCCOc1cccc(CN2CCCCC2)c1`, the viability decrease (inhibition) is -31.7% (inactive).
On to `CC(C)NCC(O)COc1ccc(CCOCC2CC2)cc1` (stereo unspecified), for which the viability decrease (inhibition) was 2.1% (inactive).
As to `CN1[C@@H]2CC[C@H]1CC(OC(=O)c1c[nH]c3ccccc13)C2` (stereo partly specified), the viability decrease (inhibition) is 43.6% (inactive).
Still for that read-out and setting: next, `Nc1nc2c(ncn2CCC(CO)CO)c(=O)[nH]1`: -0.57% (inactive).
Regarding `C/C=C1\[C@H]2C=C(C)C[C@]1(N)c1ccc(=O)[nH]c1C2`, the viability decrease (inhibition) is 0.1% (inactive).
With `CNNCc1ccc(C(=O)NC(C)C)cc1`, the viability decrease (inhibition) is -10.5% (inactive).
In the case of `CC(C)(O)c1ccccc1CC[C@@H](SCC1(CC(=O)O)CC1)c1cccc(/C=C/c2ccc3ccc(Cl)cc3n2)c1`, the viability decrease (inhibition) is 102% (active).
Regarding `CC[N+](C)(CC)CCOC(=O)C(O)(c1ccccc1)C1CCCCC1` (stereo unspecified), the viability decrease (inhibition) is -8.3% (inactive).
As for `CC1(C)O[C@@H]2C[C@H]3[C@@H]4C[C@H](F)C5=CC(=O)C=C[C@]5(C)[C@@]4(F)[C@@H](O)C[C@]3(C)[C@]2(C(=O)CO)O1`, the viability decrease (inhibition) is 24.1% (inactive).
For the compound `CNCC(O)c1ccc(O)c(O)c1` (stereo unspecified), the viability decrease (inhibition) is 17.7% (inactive).
For the compound `CC(C)(C)NC(=O)[C@@H]1CN(Cc2cccnc2)CCN1C[C@@H](O)C[C@@H](Cc1ccccc1)C(=O)N[C@H]1c2ccccc2C[C@H]1O`, the viability decrease (inhibition) is -9.3% (inactive).
The same measure, in the same setting: next, `Oc1cccc2[nH]ccc12`: -8.1% (inactive).
As for `COc1cc2c(cc1OC)C(=O)C(CC1CCN(Cc3ccccc3)CC1)C2` (stereo unspecified), the viability decrease (inhibition) is 38.5% (inactive).
As for `CCN(CC)CCNC(=O)c1cc(Cl)c(N)cc1OC`, the viability decrease (inhibition) was 6% (inactive).
